The results in this text go back to PubChem BioAssay (EPA / NIEHS).

Molecules are shown by their SMILES. Activity calls are given as the source filed them. Rule for the calls: active = hit-call score of the fitted dose curve at least 0.9, where 1 is the maximum; inconclusive = response in the unintended direction; inactive = score below 0.9.

The nature of this assay: CPHEA_Stoker_NIS_Cytotoxicity: Cytotoxicity Assessment for CPHEA's Radioactive Iodide Uptake (RAIU) Assay for Sodium/Iodide Symporter (NIS) Inhibition, Stoker and Laws Labs (AID 2283897).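 For AC50: active means loss of ATP signal versus DMSO meaning cytotoxicity.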 The method, then: CPHEA_Stoker_NIS is a cell-based, single-readout assay that uses hNIS-HEK293T-EPA, a novel human kidney cell line expressing human NIS, with measurements taken at 2 hours after chemical dosing in a 96-well plate. This radioactive iodide uptake (RAIU) assay is used to identify inhibitors of NIS-mediated iodide uptake. A parallel cytoxicity assay (Cell Titer Glo, Promega) was also run in the same cell line.CPHEA_Stoker_NIS_Cytotoxicity is one of 2 assay components measured from the CPHEA_Stoker_NIS assay. It is designed to make measurements of atp content, a form of viability reporter, as detected with bioluminescence signals by Luciferase-coupled ATP quantitation technology.Data from the assay component CPHEA_Stoker_NIS_Cytotoxicity was analyzed at the endpoint, CPHEA_Stoker_NIS_Cytotoxicity, in the positive analysis fitting direction relative to DMSO as the negative control and baseline of activity. Using a type of viability reporter, measures of ATP content for loss-of-signal activity can be used to understand the viability. To generalize the intended target to other relatable targets, this assay endpoint is annotated to the cell cycle intended target family, where the subfamily is cytotoxicity.
hNIS-HEK293T-EPA cells were seeded with a MultiFlo FX dispenser (BioTek, Winooski, VT) into ScintiPlate-96 microplates (Perkin Elmer, Waltham, MA) at a density of 4.0x10^4 cells per well in 200uL growth media and incubated for 40 hours before experimentation. On day of the assay, carrier-free 125I (Perkin-Elmer, Waltham, MA; specific activity: 17.4Ci/mg) was diluted with Hanks' balanced salt solution (Sigma, St. Louis, MO) supplemented with 10mM HEPES (uptake buffer; pH 7.4) at 5uCi/mL (288pg 125I/mL uptake buffer; 2.30nM). The assay was initiated by washing cells twice with 200uL uptake buffer using a 96-well Tecan HydroSpeed plate washer (Tecan, Mannedorf, Switzerland). Uptake buffer (59.7uL) was then added back to each well. Chemical samples (350nL at 200X) were administered using the HDR tool as previously described to achieve a 1X chemical/0.5% final DMSO concentration with subsequent addition of 10uL of 125I dilution (final [125I]: 329pM; 2.88pg/well) for a final reaction volume of 70uL/well. Cells were incubated at room temperature for 2 hours and then washed twice with 200uL ice cold uptake buffer. All uptake buffer was aspirated from wells, plates were sealed, and read on a MicroBeta2 plate reader (Perkin Elmer, Waltham, MA) using a detection protocol to measure CPM corresponding to intracellular 125I concentration. Each chemical concentration (0.001, 0.01, 0.1, 1.0, 10, and 100uM) was assayed in triplicate with three independent biological replicate plates (3 sequential cell passages). Additionally, a concentration response of NaClO4 (0.001, 0.01, 0.1, 1.0, 10, and 100uM) served as a positive control inhibition curve on each RAIU assay plate. DMSO control wells were assayed on each plate as a measure of maximum iodide uptake for normalization and determination of intra- and inter-assay variation. (Toxicol In Vitro, 2017, 40:66-78).
`Cc1[nH]nc2c1N=C(c1ccccc1Cl)c1cc([N+](=O)[O-])ccc1N2`: the outcome was inactive.

With `O=C(O)C(=O)O`, the outcome was inactive.

Take `CC(C)c1c(C(=O)Nc2ccccc2)c(-c2ccccc2)c(-c2ccc(F)cc2)n1CC[C@@H](O)C[C@@H](O)CC(=O)O`: the result was inactive.

For the compound `Cc1cc(C(C)(C)C)c(O)c(C(C)(C)C)c1`, the outcome was inactive.

For `O=C(CCCN1CCC(O)(c2ccc(Cl)cc2)CC1)c1ccc(F)cc1`, the result was inactive.

In the case of `O=C1OC2(c3ccccc31)c1cc(I)c(O)c(I)c1Oc1c2cc(I)c(O)c1I`, the result was inactive.

Regarding `CCCCc1oc2ccccc2c1C(=O)c1cc(I)c(OCCN(CC)CC)c(I)c1`, the result was inactive.

Regarding `NCCN`, the result was inactive.

Take `CCCCCCc1ccc(N)cc1`: the result was inactive.

For orientation: AC50 means the concentration at which the activity in the assay is half-maximal. As for `NC(=NCCCCCCN=C(N)/N=C(\N)Nc1ccc(Cl)cc1)/N=C(\N)Nc1ccc(Cl)cc1`, the AC50 is 87 µM (active).

In the case of `CCCCC(CC)C(=O)O` (stereo not drawn), the result was inactive.

For `Cc1cc(Cc2cc(C)cc(C(C)(C)C)c2O)c(O)c(C(C)(C)C)c1`, the result was inactive.

Take `CCCCCCCCCCCC`: the outcome was inactive.
